About 1,400 (3.5%) of roughly 40,000 compounds were called active.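 The calls were made as follows: active = any of four per-well response measures lying three or more SD from its plate-wide compound average, in either direction; inactive = the rest, inconclusive results apart.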 The list comes from a sample in which actives are over-represented; it also holds similar structures and randomly drawn compounds.
Target: Voltage-dependent calcium channel gamma-2 subunit (Mus musculus) + Glutamate receptor 2 (Rattus norvegicus) (UniProt O88602+P19491)
Assay: modulators of GluA2-stargazin AMPA receptor complexes, primary screen, cell-based, membrane potential dye (AID 1259245)
Conditions: HEK293 GluA2+stargazin, membrane potential dye (FDSS), glutamate EC50, at 30 µM, hits were called plate by plate, in both directions; compound max-min signal: compound-alone response (agonism); glutamate slope, % of max: measured here: glutamate response slope, % max

Voltage-dependent calcium channel gamma-2 subunit (Mus musculus) + Glutamate receptor 2 (Rattus norvegicus), sequence (O88602 whole entry, looked up): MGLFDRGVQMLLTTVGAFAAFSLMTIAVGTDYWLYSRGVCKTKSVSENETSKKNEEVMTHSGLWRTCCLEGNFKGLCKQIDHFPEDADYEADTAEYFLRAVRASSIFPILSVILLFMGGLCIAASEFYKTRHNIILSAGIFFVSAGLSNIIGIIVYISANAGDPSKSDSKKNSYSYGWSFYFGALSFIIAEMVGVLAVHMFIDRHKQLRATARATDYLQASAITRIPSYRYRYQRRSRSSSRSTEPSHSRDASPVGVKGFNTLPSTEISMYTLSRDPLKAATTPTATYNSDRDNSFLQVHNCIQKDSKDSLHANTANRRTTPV
Voltage-dependent calcium channel gamma-2 subunit (Mus musculus) + Glutamate receptor 2 (Rattus norvegicus), sequence (P19491 whole entry, looked up): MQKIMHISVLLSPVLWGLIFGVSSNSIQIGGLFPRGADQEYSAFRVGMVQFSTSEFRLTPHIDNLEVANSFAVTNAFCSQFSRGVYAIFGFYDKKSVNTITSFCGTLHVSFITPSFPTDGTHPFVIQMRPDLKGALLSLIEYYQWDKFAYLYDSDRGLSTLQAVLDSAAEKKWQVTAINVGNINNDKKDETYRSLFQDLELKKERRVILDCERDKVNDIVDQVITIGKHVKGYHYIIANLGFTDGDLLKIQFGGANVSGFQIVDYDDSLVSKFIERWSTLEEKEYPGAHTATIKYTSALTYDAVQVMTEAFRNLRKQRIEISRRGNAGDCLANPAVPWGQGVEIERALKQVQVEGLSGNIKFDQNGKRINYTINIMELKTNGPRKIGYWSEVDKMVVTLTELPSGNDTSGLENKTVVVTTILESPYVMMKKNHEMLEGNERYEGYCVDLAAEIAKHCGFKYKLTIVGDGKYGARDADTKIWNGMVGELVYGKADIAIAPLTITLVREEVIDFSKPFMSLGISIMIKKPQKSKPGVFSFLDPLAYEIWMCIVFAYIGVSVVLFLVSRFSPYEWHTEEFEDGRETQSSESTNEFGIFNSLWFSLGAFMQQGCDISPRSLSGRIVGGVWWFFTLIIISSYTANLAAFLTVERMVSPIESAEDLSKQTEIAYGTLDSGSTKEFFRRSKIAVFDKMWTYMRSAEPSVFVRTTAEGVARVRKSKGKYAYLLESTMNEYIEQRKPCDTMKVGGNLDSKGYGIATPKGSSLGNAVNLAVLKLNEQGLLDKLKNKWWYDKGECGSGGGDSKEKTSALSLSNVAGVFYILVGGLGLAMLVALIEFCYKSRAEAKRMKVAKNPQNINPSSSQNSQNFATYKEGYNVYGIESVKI

Row | Structure (SMILES) | compound max-min signal | glutamate response, % of max | glutamate slope, % of max [%]
1 | CC(C)c1cc(NCCN2CCOCC2)n2ncc(-c3ccccc3)c2n1 | 0.126 | 34% (inactive) | 54.5
2 | CCCCN1CC(c2nc3ccccc3n2CCOc2ccc(C)cc2)CC1=O (configuration not stated) | 0.135 | 45.7% (inactive) | 78.7
3 | Cc1cccc(C)c1NC(=O)Cn1c(=O)n(C(C)C)c(=O)c2nscc21 | 0.121 | 32.1% (active) | 45.8
4 | CCOC(=O)c1csc(NC(=O)Cn2cnc(C)cc2=O)n1 | 0.0863 | 36.3% (inactive) | 51.4
5 | CCOc1ccc2nc(NC(=O)c3ccc(S(=O)(=O)Nc4cccnc4)o3)sc2c1 | 0.179 | 32% (active) | 55.6
6 | O=[N+]([O-])c1cccc(S(=O)(=O)NCC(c2cccs2)N2CCOCC2)c1 (configuration not stated) | 0.129 | 23.5% (active) | 44.4
7 | CCc1ccc(S(=O)(=O)N2CCN(c3ccc(Nc4cccc(C)n4)nn3)CC2)cc1 | 0.366 | 22.6% (active) | 37.7
8 | C=CCN1CC(c2nc3ccccc3n2Cc2cccc(Cl)c2)CC1=O (configuration not stated) | 0.132 | 29.6% (active) | 36.6
9 | O=C(Nc1sc2ccccc2c(=O)c1-c1ccc2c(c1)OCO2)c1ccco1 | 0.14 | 24.9% (inactive) | 55.4
10 | COc1ccc(C(=O)Cn2nc(-c3ccco3)c3sc(N4CCOCC4)nc3c2=O)cc1OC | 0.102 | 27.5% (inactive) | 57
11 | COc1ccc2sc(N(CC3CCCO3)C(=O)C3CCCC3)nc2c1 (configuration not stated) | 0.117 | 20% (inactive) | 33.1
12 | Cc1ccc(C(=O)CSc2nccn(-c3ccc(Cl)cc3)c2=O)c(C)c1 | 0.0972 | 25.5% (inactive) | 43.4
13 | CCN1CC(c2nc3ccccc3n2Cc2ccccc2F)CC1=O (configuration not stated) | 0.0186 | 31.3% (inactive) | 50
14 | COc1cc(C)c(C)cc1S(=O)(=O)NCC(O)c1ccc(C(F)(F)F)cc1 (configuration not stated) | 0.216 | 20.5% (active) | 36
15 | Cc1nc(-c2cccs2)c(CCC(=O)NCc2ccc3c(c2)OCO3)s1 | 0.114 | 10.6% (active) | 25.8
16 | Cc1cc(N(C)C)nc(-n2cc([N+](=O)[O-])cn2)n1 | 0.178 | 35.4% (active) | 63.4
17 | CCN1CC(c2nc3ccccc3n2Cc2ccc(Cl)cc2)CC1=O (configuration not stated) | 0.0749 | 45% (inactive) | 70.4
18 | O=c1oc(-c2ccncc2)nc2c(Cl)cccc12 | 0.253 | 22.4% (active) | 51.7
19 | CCOc1ccc(S(=O)(=O)NCC(O)c2ccsc2)cc1F (configuration not stated) | 0.128 | 48.1% (inactive) | 69
20 | O=S(=O)(c1ccccc1)N1CCN(Cc2nnnn2-c2ccc(F)cc2)CC1 | 0.0497 | 29.1% (inactive) | 63.3
21 | COc1ccc2c(=O)c(Oc3ccc(C(=O)N4CCN(c5ccccn5)CC4)cc3)c(C)oc2c1 | 0.0327 | 28.3% (active) | 56.7
22 | CCOCCn1c(=O)c2c(nc3n2CCCN3c2ccc(Br)cc2)n(C)c1=O | 0.127 | 46.2% (inactive) | 67.4
23 | CSc1ccccc1C(=O)NCC(C)(O)C1CC1 (configuration not stated) | 0.0943 | 38.3% (inactive) | 57.1
24 | COc1ccc(-c2ccc(N3CCN(C(=O)c4ccc(=O)[nH]n4)CC3)nn2)cc1 | 0.0223 | 13.3% (inactive) | 24.1
25 | CCOc1ccccc1NC(=O)CSc1cc(N2CCC(C(=O)NC3CC3)CC2)ncn1 | 0.107 | 24% (inactive) | 50.5

Row | Structure (SMILES) | compound max-min signal | glutamate response, % of max | glutamate slope, % of max [%]
26 | CN(C)S(=O)(=O)NCC#CCN1CCc2ccccc2C1 | 0.0659 | 38.5% (inactive) | 57.8
27 | O=C(Nc1cccs1)N1CCC(c2nnc(-c3ccc(F)cc3)o2)CC1 | 0.0749 | 44.9% (inactive) | 64.6
28 | COc1ccc(CCNC(=O)Cn2nc(-c3ccccc3OC)ccc2=O)cc1 | 0.0465 | 26.6% (inactive) | 53.9
29 | Cc1ccc(-n2ncc3c(=O)n(CC(=O)N4CCOCC4)cnc32)cc1C | 0.0678 | 29.7% (inactive) | 52.9
30 | O=C(NNC(=O)c1ccc(=O)n(Cc2ccccc2)c1)c1ccc(F)c(F)c1 | 0.0736 | 29.9% (inactive) | 51.5
31 | CCOc1ccc(-c2ccc(=O)n(CCCC(=O)Nc3cc(Cl)ccc3OC)n2)cc1 | 0.0223 | 14.7% (inactive) | 28.2
32 | Cc1cnc2c(c1SCc1ccc([N+](=O)[O-])cc1)c(=O)n(C)c(=O)n2C | 0.158 | 47.1% (active) | 69.5
33 | COc1cc(NS(=O)(=O)c2ccc(NC(=O)c3ccc(S(=O)(=O)N4CCOCC4)cc3)cc2)ncn1 | 0.0995 | 43.4% (inactive) | 72.4
34 | COc1ccc(Cl)cc1NC(=O)CC1C(=O)NCCN1C(=S)Nc1ccccc1 (configuration not stated) | 0.205 | 26.6% (active) | 35.6
35 | O=C(Nc1cccc(N2CCCCC2=O)c1)c1cc([N+](=O)[O-])ccc1Cl | 0.113 | 24.4% (inactive) | 52.2
36 | O=C(c1ccno1)N1CCN(c2nc3ccc([N+](=O)[O-])cc3s2)CC1 | 0.188 | 27.8% (active) | 50.2
37 | CC(C)Oc1ccc(C(=O)Nc2ccc3oc(=O)ccc3c2)cc1 | 0.17 | 41.9% (inactive) | 61.4
38 | COc1ccc(S(=O)(=O)NCC(c2ccc(C)cc2)N2CCN(C)CC2)cc1OC (configuration not stated) | 0.0672 | 37.4% (inactive) | 55.5
39 | COc1ccccc1NC(=O)c1csc(NS(=O)(=O)c2ccccc2)n1 | 0.0914 | 30.6% (inactive) | 47.5
40 | Cn1cccc1C(CNC(=O)C(=O)Nc1ccccc1F)N1CCOCC1 (configuration not stated) | 0.0712 | 30.1% (inactive) | 55
41 | COc1ccc(N(Cc2cccc(C)c2)S(=O)(=O)c2ccc3nnc(C)n3c2)cc1 | 0.0921 | 39% (inactive) | 70.3
42 | COCCNC(=O)c1ccc(Oc2c(C)oc3cc(OC)ccc3c2=O)cc1 | 0.0907 | 9.44% (inactive) | 21.9
43 | O=C(NCC(O)(c1ccccc1)C1CC1)c1ccccc1Br (configuration not stated) | 0.0722 | 13.9% (inactive) | 40
44 | O=[N+]([O-])c1cccc(CSc2nnc(-c3ccncc3)o2)c1 | 0.0611 | 20.8% (inactive) | 47.1
45 | O=C(NCC1CCN(Cc2ccsc2)CC1)C(=O)Nc1ccon1 | 0.08 | 38.4% (inactive) | 57.1
46 | Cc1ccccc1NC(=O)NC1(c2nc(-c3ccsc3)no2)CCCCC1 | 0.081 | 34.5% (inactive) | 56
47 | Cc1ccc(S(=O)(=O)Nc2ccccc2C(=O)Nc2ccc3c4c(cccc24)CC3)cc1 | 0.105 | 43.6% (inactive) | 62.4
48 | CCOc1ccc(S(=O)(=O)NCc2ccc3c(c2)OCO3)cc1OCC | 0.0924 | 30.4% (inactive) | 55.6
49 | CSc1ccccc1NC(=O)c1nc(-c2cnccn2)no1 | 0.143 | 23.2% (inactive) | 49.2
50 | COc1ccc(CC(=O)Nc2ccc3c(c2)N(S(=O)(=O)c2ccccc2)CCC3)cc1 | 0.0777 | 49% (inactive) | 74.3

Row | Structure (SMILES) | compound max-min signal | glutamate response, % of max | glutamate slope, % of max [%]
51 | O=C(NCCCN1CCCC1=O)C(=O)Nc1c2c(nn1-c1cccc(Cl)c1)CSC2 | 0.0244 | 21.6% (inactive) | 47
52 | COc1ccc(CC(=O)NCCOc2cc(C)cc(C)c2)cc1OC | 0.0873 | 52% (inactive) | 63.4
53 | COc1cn(CC(=O)Nc2cccc(C)c2C)c(CN2CCOCC2)cc1=O | 0.0306 | 11% (inactive) | 23.6
54 | Cc1nn(CCNC(=O)c2cccc([N+](=O)[O-])c2)c(C)c1Cl | 0.133 | 50.5% (inactive) | 65.4
55 | COc1ccccc1OCC(=O)Nc1cc(C(=O)N2CCOCC2)cn(C)c1=O | 0.134 | 36.2% (inactive) | 63
56 | O=C(Nn1cnc2c(cnn2-c2cccc(Cl)c2)c1=O)c1ccc(-c2ccccc2)cc1 | 0.0867 | 36% (inactive) | 64
57 | COc1nn(C)cc1C(=O)NCCN1CCN(S(C)(=O)=O)CC1 | 0.0954 | 49.7% (inactive) | 63.9
58 | COc1ccc(Cl)cc1NC(=O)Nc1cc(N2CCCS2(=O)=O)ccc1C | 0.0964 | 36.6% (inactive) | 48.9
59 | CCOc1ccc2nc(N(Cc3ccncc3)C(=O)/C=C/c3cccs3)sc2c1 | 0.107 | 21.1% (inactive) | 47.3
60 | CCC(C(=O)Nc1cc(C)nn1-c1nc2c(cnn2-c2ccccc2)c(=O)[nH]1)c1ccccc1 (configuration not stated) | 0.102 | 34.9% (inactive) | 55.6
61 | CC(Oc1ccccc1)C(=O)N1CCN(c2ncnc3c2nnn3-c2ccc(Cl)cc2)CC1 (configuration not stated) | 0.0923 | 46% (inactive) | 58.4
62 | Cc1cc(Cl)cc2sc(N(CC3CCCO3)C(=O)CN(C)S(C)(=O)=O)nc12 (configuration not stated) | 0.075 | 26.5% (inactive) | 51.3
63 | O=S(=O)(NC1(c2nc(-c3ccsc3)no2)CCCCC1)c1ccccc1 | 0.127 | 19.9% (active) | 36.2
64 | NS(=O)(=O)c1ccc(CNC(=O)Cc2csc(Nc3cccc(Cl)c3)n2)cc1 | 0.171 | 32.8% (inactive) | 56.3
65 | Cc1nn(-c2ccccc2)c2ncc(C(=O)Nc3ccc(F)cc3F)c(Cl)c12 | 0.0815 | 20.8% (inactive) | 43.5
66 | Cc1c(C)n2c3c(=O)n(C/C=C/c4ccccc4)c(=O)n(C)c3nc2n1-c1ccccc1O | 0.0773 | 13.8% (inactive) | 35.4
67 | CCn1ccnc1N1CCN(C(=O)CCS(=O)(=O)c2ccccc2)CC1 | 0.0601 | 11.8% (inactive) | 23.3
68 | COCCNC(=O)Cn1cc(-c2nnc(C)o2)c2ccccc21 | 0.0888 | 38.9% (inactive) | 57.5
69 | CCCCc1ccc(-n2c(C)cn3c4c(=O)n(CC(=O)OC)c(=O)n(C)c4nc23)cc1 | 0.103 | 55.1% (inactive) | 73.4
70 | COc1ccc(CNC(=O)C(=O)NCC2CCN(Cc3cccs3)CC2)cc1 | 0.0534 | 41.2% (inactive) | 57.3
71 | CC(=O)N1CCN(c2ccnc3c2c(=O)n(CC(=O)NCC2CCCO2)c(=O)n3C)CC1 (configuration not stated) | 0.0945 | 51% (inactive) | 78.2
72 | CCS(=O)(=O)N1CCCc2ccc(NS(=O)(=O)c3cc(C)c(C)cc3OC)cc21 | 0.0618 | 43.6% (inactive) | 69.1
73 | CCN1C(SCC(=O)Nc2cccc(Cl)c2)=NS(=O)(=O)c2ccccc21 | 0.0878 | 38% (inactive) | 62
74 | CCc1cccc(CC)c1NC(=O)Cn1nc(-c2ccco2)c2sc(N3CCCCC3)nc2c1=O | 0.0682 | 31.2% (inactive) | 54.8

— PubChem BioAssay AID1259245 (Vanderbilt High Throughput Screening Facility, 2017)
